Key:
Assay in all cases: log2 ratio of Biotin-Ahx-Ub-VS probe labelling (fragment/DMSO); higher = less target engagement (more negative = stronger competition), active = hit call of the paper (q ≤ 0.05, log2 ratio ≤ -1)
Details in all cases: compound concentration: 200 uM; treatment time: 3 h
USP34 = USP34 (UniProt Q70CQ2)
Summary of the method: (§1)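 Using Biotin-Ahx-Ub-VS at 0.5 µM final for 1 h, DUBs were labelled in HEK293T lysate (495 µg per sample) that had first been treated in triplicate with fragment at 200 µM or vehicle for 3 h. NeutrAvidin enrichment, LysC and trypsin digestion and diaPASEF LC-MS/MS followed. Spectronaut label-free quantities were global-median-normalised. Values are average log2 fragment/vehicle ratios by unpaired t-test, using proteins with ≥2 unique peptides.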

USP36 = target: T1, USP36 (UniProt Q9P275)
T1 sequence (whole entry): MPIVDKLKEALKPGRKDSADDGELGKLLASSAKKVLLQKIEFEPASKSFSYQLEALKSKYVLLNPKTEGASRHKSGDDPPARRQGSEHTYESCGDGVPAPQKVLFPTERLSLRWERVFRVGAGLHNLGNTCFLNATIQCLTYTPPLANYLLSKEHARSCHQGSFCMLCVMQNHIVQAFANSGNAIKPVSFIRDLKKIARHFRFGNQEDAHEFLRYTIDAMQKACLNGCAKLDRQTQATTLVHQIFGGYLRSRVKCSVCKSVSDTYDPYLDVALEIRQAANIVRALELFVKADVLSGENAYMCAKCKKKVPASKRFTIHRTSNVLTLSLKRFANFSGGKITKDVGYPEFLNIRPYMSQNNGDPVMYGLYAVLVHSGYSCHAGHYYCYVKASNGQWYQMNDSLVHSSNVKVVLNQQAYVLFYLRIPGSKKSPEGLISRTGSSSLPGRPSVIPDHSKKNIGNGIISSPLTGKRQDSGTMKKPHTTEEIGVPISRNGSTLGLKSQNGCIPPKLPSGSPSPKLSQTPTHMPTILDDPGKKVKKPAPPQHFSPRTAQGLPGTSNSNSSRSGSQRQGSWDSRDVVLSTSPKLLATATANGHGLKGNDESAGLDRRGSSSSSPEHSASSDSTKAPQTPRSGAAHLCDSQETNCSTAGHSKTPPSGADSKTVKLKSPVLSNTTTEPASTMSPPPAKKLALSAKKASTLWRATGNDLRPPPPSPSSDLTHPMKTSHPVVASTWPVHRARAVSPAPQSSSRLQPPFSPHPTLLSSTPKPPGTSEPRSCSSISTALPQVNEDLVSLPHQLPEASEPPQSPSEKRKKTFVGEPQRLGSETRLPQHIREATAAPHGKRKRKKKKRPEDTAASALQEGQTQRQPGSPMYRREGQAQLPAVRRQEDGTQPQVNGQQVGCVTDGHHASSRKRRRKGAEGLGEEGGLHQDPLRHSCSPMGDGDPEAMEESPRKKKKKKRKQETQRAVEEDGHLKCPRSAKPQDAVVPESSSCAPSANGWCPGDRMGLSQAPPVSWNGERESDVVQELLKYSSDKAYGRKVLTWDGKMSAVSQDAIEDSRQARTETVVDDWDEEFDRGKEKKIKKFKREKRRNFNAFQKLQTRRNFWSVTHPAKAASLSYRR
Summary of the method: as §1

USP38 = target: T2, USP38 (UniProt Q8NB14)
T2 sequence (whole entry): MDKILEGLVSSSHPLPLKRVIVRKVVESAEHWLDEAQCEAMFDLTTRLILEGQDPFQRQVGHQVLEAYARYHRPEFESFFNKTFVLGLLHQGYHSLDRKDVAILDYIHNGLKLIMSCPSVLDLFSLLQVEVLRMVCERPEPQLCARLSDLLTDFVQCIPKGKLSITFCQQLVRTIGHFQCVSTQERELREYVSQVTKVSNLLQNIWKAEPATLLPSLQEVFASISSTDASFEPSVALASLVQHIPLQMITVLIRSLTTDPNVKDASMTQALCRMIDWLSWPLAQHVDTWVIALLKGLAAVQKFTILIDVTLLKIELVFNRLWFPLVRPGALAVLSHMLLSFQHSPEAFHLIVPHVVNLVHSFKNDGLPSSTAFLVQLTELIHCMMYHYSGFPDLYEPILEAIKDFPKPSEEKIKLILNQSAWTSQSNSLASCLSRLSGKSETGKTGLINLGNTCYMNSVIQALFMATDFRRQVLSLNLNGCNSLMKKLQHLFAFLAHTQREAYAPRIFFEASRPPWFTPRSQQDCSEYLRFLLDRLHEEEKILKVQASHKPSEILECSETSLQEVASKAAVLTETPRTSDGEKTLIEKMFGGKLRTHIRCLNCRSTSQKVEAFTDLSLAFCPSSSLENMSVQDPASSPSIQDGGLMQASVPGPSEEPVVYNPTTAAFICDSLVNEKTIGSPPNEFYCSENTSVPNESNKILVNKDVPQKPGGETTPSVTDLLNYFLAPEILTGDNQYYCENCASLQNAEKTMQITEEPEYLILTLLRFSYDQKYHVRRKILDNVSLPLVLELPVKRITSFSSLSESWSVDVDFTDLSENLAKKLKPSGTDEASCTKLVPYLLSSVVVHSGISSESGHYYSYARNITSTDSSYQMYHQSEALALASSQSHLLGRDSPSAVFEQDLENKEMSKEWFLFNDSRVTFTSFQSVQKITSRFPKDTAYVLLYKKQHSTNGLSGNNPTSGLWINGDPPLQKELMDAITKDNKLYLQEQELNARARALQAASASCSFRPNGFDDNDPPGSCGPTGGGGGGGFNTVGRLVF
Summary of the method: as §1

USP39 = target: T3, USP39 (UniProt Q53GS9)
T3 sequence (whole entry): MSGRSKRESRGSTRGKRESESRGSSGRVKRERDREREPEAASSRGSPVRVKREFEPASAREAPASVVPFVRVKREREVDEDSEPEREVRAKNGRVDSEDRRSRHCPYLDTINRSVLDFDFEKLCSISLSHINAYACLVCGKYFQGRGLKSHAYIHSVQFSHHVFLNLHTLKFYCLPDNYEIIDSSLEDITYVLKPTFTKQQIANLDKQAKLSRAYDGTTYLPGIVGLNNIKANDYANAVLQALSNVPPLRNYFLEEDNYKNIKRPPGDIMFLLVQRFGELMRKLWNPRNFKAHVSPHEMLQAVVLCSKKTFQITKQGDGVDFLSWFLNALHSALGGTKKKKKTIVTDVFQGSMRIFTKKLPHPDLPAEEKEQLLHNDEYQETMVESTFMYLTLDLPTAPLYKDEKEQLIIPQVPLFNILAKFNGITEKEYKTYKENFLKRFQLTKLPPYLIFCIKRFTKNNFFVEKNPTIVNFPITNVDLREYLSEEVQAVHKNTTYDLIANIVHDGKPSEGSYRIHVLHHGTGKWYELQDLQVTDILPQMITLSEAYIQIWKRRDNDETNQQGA
Summary of the method: as §1

USP4 = target: T4, USP4 (UniProt Q13107)
T4 sequence (whole entry): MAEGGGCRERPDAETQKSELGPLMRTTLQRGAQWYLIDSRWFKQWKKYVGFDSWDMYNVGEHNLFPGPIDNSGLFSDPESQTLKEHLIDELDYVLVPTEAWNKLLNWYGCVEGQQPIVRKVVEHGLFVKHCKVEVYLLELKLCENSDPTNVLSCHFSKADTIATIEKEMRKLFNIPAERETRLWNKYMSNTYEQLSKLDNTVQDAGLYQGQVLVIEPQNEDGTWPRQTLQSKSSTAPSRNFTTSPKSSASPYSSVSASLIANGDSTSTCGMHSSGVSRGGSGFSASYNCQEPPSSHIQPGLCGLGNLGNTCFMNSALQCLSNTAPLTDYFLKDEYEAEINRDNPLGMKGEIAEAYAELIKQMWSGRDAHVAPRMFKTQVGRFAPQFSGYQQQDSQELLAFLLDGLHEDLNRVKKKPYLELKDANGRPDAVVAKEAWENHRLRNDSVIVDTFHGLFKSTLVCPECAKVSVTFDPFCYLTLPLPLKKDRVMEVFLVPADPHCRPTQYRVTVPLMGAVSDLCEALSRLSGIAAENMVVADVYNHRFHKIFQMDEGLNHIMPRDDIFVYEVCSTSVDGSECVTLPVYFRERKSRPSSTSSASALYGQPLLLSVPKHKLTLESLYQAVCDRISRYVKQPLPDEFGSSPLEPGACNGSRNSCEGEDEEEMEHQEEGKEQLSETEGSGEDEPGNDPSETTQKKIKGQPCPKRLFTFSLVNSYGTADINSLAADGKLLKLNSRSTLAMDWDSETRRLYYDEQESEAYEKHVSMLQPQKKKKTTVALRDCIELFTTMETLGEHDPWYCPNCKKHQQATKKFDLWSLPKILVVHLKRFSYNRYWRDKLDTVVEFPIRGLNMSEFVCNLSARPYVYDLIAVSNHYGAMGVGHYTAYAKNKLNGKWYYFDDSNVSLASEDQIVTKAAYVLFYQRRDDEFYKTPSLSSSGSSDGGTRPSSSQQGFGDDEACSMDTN
Summary of the method: as §1

Measured: log2 ratio of Biotin-Ahx-Ub-VS probe labelling

Sequence of USP34 (Q70CQ2 whole entry, the tested form may be a part): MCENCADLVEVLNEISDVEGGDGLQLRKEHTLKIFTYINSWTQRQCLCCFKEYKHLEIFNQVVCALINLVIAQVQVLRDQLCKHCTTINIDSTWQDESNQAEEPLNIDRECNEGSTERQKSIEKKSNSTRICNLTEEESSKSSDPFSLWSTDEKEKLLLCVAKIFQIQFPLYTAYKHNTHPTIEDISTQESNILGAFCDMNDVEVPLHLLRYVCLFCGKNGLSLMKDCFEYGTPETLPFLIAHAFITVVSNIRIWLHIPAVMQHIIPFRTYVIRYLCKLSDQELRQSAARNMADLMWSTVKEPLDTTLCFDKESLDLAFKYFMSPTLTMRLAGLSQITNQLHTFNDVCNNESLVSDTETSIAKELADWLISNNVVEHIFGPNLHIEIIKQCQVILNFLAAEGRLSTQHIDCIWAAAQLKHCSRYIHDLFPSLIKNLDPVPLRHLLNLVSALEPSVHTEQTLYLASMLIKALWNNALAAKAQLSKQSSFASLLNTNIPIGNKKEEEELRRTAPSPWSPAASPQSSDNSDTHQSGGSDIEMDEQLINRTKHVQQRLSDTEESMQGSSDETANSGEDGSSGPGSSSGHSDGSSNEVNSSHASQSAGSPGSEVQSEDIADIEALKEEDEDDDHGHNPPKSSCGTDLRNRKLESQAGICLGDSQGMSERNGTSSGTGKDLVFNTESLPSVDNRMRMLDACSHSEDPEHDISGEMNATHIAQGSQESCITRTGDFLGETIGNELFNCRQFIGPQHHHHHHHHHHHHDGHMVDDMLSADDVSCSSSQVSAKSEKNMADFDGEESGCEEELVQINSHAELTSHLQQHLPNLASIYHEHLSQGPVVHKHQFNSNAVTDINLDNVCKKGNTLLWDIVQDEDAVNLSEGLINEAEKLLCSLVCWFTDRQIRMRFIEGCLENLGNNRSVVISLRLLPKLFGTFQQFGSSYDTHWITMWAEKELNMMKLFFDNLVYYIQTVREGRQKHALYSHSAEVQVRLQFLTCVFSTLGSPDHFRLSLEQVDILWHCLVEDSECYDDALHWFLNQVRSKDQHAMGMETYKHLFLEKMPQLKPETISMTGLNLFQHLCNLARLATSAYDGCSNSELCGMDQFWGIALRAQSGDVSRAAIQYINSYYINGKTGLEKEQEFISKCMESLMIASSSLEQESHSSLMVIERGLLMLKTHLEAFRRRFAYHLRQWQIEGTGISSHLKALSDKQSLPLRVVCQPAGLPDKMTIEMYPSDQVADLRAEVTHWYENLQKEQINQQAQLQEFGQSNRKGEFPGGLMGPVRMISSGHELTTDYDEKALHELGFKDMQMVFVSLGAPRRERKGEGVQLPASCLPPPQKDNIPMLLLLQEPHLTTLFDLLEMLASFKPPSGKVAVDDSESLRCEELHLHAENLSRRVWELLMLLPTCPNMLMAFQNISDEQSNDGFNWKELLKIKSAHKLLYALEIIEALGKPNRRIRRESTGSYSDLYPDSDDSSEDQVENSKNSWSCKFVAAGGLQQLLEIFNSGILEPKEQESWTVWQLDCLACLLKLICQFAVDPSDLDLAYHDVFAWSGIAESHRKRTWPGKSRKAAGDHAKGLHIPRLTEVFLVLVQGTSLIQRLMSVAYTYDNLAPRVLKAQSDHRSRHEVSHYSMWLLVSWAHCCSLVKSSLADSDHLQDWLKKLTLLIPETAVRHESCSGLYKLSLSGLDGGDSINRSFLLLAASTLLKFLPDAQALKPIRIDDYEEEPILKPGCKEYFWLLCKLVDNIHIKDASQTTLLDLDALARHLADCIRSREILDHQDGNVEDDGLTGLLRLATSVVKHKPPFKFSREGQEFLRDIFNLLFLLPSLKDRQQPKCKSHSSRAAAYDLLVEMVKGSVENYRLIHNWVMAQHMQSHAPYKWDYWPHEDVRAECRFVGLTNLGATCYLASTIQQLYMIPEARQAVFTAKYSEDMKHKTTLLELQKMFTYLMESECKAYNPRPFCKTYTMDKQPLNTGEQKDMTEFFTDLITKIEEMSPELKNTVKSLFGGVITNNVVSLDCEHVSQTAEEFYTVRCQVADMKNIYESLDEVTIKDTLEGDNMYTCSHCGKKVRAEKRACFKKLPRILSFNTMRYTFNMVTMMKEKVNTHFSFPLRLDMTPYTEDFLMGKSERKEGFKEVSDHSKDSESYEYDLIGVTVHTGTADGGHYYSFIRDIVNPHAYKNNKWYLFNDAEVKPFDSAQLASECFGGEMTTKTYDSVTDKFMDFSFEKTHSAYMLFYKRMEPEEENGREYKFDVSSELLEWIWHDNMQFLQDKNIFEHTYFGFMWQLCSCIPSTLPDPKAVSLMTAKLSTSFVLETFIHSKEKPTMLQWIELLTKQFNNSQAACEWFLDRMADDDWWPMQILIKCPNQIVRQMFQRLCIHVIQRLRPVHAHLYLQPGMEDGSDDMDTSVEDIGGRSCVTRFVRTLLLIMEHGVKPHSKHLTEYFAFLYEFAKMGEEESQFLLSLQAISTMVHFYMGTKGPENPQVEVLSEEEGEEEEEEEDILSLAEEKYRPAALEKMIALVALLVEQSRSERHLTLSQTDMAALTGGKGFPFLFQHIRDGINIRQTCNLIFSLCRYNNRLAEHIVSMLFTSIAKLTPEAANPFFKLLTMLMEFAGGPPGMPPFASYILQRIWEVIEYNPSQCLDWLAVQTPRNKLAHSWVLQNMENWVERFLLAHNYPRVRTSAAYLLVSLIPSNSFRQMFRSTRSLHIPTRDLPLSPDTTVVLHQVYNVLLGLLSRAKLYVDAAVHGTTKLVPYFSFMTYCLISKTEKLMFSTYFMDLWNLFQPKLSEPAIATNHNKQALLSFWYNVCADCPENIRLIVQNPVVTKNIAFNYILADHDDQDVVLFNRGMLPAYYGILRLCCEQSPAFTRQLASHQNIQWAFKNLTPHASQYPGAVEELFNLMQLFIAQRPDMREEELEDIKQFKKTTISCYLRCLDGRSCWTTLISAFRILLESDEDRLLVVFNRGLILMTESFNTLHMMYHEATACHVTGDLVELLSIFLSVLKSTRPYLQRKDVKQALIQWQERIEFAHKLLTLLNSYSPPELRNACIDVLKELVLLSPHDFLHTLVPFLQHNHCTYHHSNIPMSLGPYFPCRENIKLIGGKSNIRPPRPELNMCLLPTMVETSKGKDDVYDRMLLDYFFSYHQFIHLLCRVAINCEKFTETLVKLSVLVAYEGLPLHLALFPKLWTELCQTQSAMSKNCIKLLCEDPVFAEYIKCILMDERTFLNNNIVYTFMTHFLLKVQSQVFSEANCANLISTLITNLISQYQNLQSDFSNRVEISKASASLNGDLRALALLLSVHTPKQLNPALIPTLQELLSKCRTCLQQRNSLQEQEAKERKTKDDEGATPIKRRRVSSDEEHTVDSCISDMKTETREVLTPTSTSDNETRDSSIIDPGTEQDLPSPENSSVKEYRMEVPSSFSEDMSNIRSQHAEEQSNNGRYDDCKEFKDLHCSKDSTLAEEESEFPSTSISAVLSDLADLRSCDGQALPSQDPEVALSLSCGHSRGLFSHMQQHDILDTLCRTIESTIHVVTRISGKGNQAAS

O=C(CCl)N1CCC(OCc2ccccc2F)CC1
inactive: USP34 -0.138 | USP36 0.169 | USP38 0.211 | USP39 0.264 | USP4 -0.121
